Measurements reported in PubChem BioAssay (NCI).
The panel holds about 83,000 compounds, 20% with a hit somewhere; the sample as a whole holds those more often.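 Growth was measured after 48 h exposure to one concentration of compound in 96-well plates. Values under 10 count as active.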 Unmarked numbers belong to inactive results. Calls of active or inactive are those of the source.

Columns and labels:
Experiment in all cases: NCI-60 one-dose screen, 48 h (100 = growth as untreated, 0 = no growth, -100 = all killed)
Details in all cases: 10 µM unless noted
NCI-H23 lung = system: NCI-H23 lung
NCI-H226 lung = system: NCI-H226 lung
NCI-H322M lung = system: NCI-H322M lung
HOP-62 NSCLC = system: HOP-62 NSCLC
NCI-H460 lung = system: NCI-H460 lung
HOP-92 NSCLC = system: HOP-92 NSCLC
NCI-H522 lung = system: NCI-H522 lung
A549/ATCC NSCLC = system: A549/ATCC NSCLC
786-0 renal = system: 786-0 renal
COLO 205 colon = system: COLO 205 colon
DU-145 prostate = system: DU-145 prostate
K-562 leukemia = system: K-562 leukemia
MALME-3M melanoma = system: MALME-3M melanoma
MDA-MB-231 breast = system: MDA-MB-231 breast
RXF 393 renal = system: RXF 393 renal
SF-268 CNS = system: SF-268 CNS
SF-295 CNS = system: SF-295 CNS
SF-539 CNS = system: SF-539 CNS
UACC-257 melanoma = system: UACC-257 melanoma
M14 melanoma = system: M14 melanoma

| Compound | growth (NCI-H23 lung) | growth (NCI-H226 lung) | growth (NCI-H322M lung) | growth (HOP-62 NSCLC) | growth (NCI-H460 lung) | growth (HOP-92 NSCLC) | growth (NCI-H522 lung) | growth (A549/ATCC NSCLC) | growth (786-0 renal) | growth (COLO 205 colon) | growth (DU-145 prostate) | growth (K-562 leukemia) | growth (MALME-3M melanoma) | growth (MDA-MB-231 breast) | growth (RXF 393 renal) | growth (SF-268 CNS) | growth (SF-295 CNS) | growth (SF-539 CNS) | growth (UACC-257 melanoma) | growth (M14 melanoma) |
| --- | --- | --- | --- | --- | --- | --- | --- | --- | --- | --- | --- | --- | --- | --- | --- | --- | --- | --- | --- | --- |
| COc1ccc(NC(=O)Nc2ccc(-c3ccc(OC)c(OC)c3)nc2C)cc1 | 67.4% | 58% | 87% | 56.5% | 17.6% | 73.4% | 49.9% | 57% | 11.1% | 91.9% | 72.2% | 73.2% | 44.1% | 40.5% | 58.2% | 59.2% | 102% | 70.6% | 55.5% | 72.1% |
| C=CC(=O)Nc1cccc(Nc2nc(Nc3ccc(OCCOC(F)F)cc3)ncc2F)c1 | 75.2% | 22.5% | 10.3% | 29.1% | 37.4% | -0.338% (active) | -7.77% (active) | 30.9% | 20% | 63.5% | 34.7% | 19.9% | 46.3% | 66.3% | 9.55% (active) | 40.5% | 52.5% | 31.4% | 52.7% | 29% |
| CC(C)(CCN=C(N)Nc1ccccn1)c1ccc(C(F)(F)F)cc1 | 11.8% | 42.4% | 45.5% | 50.4% | 18.3% | -2.94% (active) | 4.82% (active) | 31.2% | 29.2% | -72.8% (active) | 52.7% | -31.2% (active) | -49.4% (active) | -14.4% (active) | 26.2% | 51.2% | 6.92% (active) | 53.9% | -7.98% (active) | -64.3% (active) |
| CC[C@@]1(O)C(=O)OCc2c1cc1n(c2=O)Cc2c-1nc1ccccc1c2/C=N/OC(C)(C)C | -4.17% (active) | -78.7% (active) | 12.4% | -24.1% (active) | 1.16% (active) | -11.8% (active) | -47.8% (active) | -11% (active) | 2.49% (active) | -26.9% (active) | 6.82% (active) | 7.64% (active) | -15.3% (active) | 24.2% | -47.5% (active) | 2.41% (active) | -1.63% (active) | -24.4% (active) | -44% (active) | -18% (active) |
| C[C@@H]1CC2C3C[C@H](F)C4=CC(=O)C=C[C@]4(C)[C@@]3(F)[C@@H](O)C[C@]2(C)[C@@]1(O)C(=O)CO (stereo not given in full) | 105% | 70.5% | 94.6% | 101% | 96.2% | 80% | 91.9% | 68% | 109% | 99.3% | 80.8% | 107% | 84.7% | 95.1% | 120% | 88.8% | 116% | 83.2% | 88.4% | 93.5% |
| O=S(=O)(Nc1cccc2cc(OS(=O)(=O)c3ccccc3)ccc12)c1ccccc1 | 73.8% | 74.7% | 90.1% | 46.3% | 29.7% | 57.6% | 40.5% | 57.1% | 81.2% | 51.9% | 92% | 25.2% | 56.2% | 76.4% | 86.5% | 74.2% | 59.3% | 63.4% | 75.6% | 40.3% |
| COc1cccc(/C=N/C(=S)NC2(C)C3CCC(C3)C2(C)C)c1O (stereo not given) | 94.7% | 93.1% | 73.1% | 92% | 60.2% | 93.3% | 69.7% | 74.7% | 88% | 89.6% | 105% | 79.4% | 89.8% | 96.2% | 99% | 94.7% | 86.1% | 95.3% | 87% | 64.8% |
| O=C1C(Cl)=C(Nc2ccccc2)C(=O)C(Cl)=C1Nc1ccccc1 | 106% | 103% | 120% | 113% | 112% | 101% | 112% | 109% | 109% | 109% | 121% | 103% | 119% | 121% | 116% | 105% | 114% | 106% | 107% | 113% |
